A selection: hits, their analogues and other compounds. The true share with any hit is near 8.7%.
JMJD2A Tudor inh: qHTS Assay for Inhibitors of JMJD2A-Tudor Domain; AlphaScreen JMJD2A-Tudor / H3K4me3 peptide binding; Lysine-specific demethylase 4A (Homo sapiens), O75164; 4.4% of 390,000 active; AID 504339, 2011; Potency, µM (highest dose often 114 µM), without a hit: top-dose activity change, negative = inhibition, hits mostly inhibitors; further: on the % scale 0 is the no-effect control and ±100 the full control effect; nearly all actives have a fitted effect of over 50% in size
Sfp inh: qHTS Assay for Inhibitors of Bacillus subtilis Sfp phosphopantetheinyl transferase (PPTase); 4'-phosphopantetheinyl transferase ffp (Bacillus subtilis), Q9F4F7; Biochemical Sfp PPTase activity, qHTS; Potency, µM, for inactives: largest response in the series, negative = inhibition, actives largely listed as inhibitors; 3.5% of 310,000 active; AID 1490, 2009;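 further: the enzyme is Sfp with the accession as filed and its product quenches rhodamine fluorescence; 0% = enzyme reaction without inhibitor and -100% = no enzyme wells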
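After 15 min at room temperature with compound, 15 nM Sfp received 5 uM rhodamine-CoA plus 12.5 uM BHQ-2-ybbR (50 mM Hepes pH 7.6, 10 mM MgCl2). Rate came from the fluorescence difference over 30 min, ex 525/em 598 nm.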
HP1b binding inh: HTS for Inhibitors of HP1-beta Chromodomain Interactions with Methylated Histone Tails. Chromobox protein homolog 1 (Homo sapiens), P83916. AlphaScreen HP1-beta / biotin-H3K9me3 peptide binding. Potency, µM (series often up to 114 µM), for inactives: top-dose activity change, negative = inhibition, most hits filed as inhibitors. 0.56% of 390,000 active; further: nearly all actives have a fitted effect of over 70% in size
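AlphaScreen: HP1-beta (50 nM) preformed 30 min with biotin-H3(1-18)K9me3 peptide (50 nM) in PBS pH 7.4, 0.01% Tween-20. Compound added for 30 min at RT, then streptavidin donor/nickel chelate acceptor beads (10 ug/mL) for 30 min.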
G9a block: qHTS Assay for Inhibitors of Histone Lysine Methyltransferase G9a; Histone-lysine N-methyltransferase EHMT2 (Homo sapiens), Q96KQ7; 8.8% of 350,000 active; G9a H3K9 monomethylation, AlphaScreen, 2 h; AID 504332, 2011; Potency, µM (top dose mostly 102 µM), for inactives: top-dose activity, negative = inhibition, most hits filed as inhibitors; further: on the % scale 0 is the no-effect control and ±100 the full control effect; nearly all actives have a fitted effect of over 75% in size
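Readings reflect AlphaScreen signal from monomethyl-H3K9 antibody detection. HMT at 20 nM; substrate b-H3K9 500 nM; cofactor SAM 20 uM; 2 h RT reaction; compounds tested as titrations in qHTS with 15 min preincubation.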
12-LOX inh: Primary qHTS assay for inhibitors of human arachidonate 12S-lipoxygenase (ALOX12): Round 2. Polyunsaturated fatty acid lipoxygenase ALOX12 (Homo sapiens), P18054. purified 12hLO, xylenol orange hydroperoxide absorbance. Potency, µM (series often up to 108 µM), inactives show at the top dose activity change, negative = inhibition, hits mostly inhibitors. 1.1% of 580,000 active; further: on the % scale 0 is the no-effect control and ±100 the full control effect
Target sequence (P18054 whole entry, looked up): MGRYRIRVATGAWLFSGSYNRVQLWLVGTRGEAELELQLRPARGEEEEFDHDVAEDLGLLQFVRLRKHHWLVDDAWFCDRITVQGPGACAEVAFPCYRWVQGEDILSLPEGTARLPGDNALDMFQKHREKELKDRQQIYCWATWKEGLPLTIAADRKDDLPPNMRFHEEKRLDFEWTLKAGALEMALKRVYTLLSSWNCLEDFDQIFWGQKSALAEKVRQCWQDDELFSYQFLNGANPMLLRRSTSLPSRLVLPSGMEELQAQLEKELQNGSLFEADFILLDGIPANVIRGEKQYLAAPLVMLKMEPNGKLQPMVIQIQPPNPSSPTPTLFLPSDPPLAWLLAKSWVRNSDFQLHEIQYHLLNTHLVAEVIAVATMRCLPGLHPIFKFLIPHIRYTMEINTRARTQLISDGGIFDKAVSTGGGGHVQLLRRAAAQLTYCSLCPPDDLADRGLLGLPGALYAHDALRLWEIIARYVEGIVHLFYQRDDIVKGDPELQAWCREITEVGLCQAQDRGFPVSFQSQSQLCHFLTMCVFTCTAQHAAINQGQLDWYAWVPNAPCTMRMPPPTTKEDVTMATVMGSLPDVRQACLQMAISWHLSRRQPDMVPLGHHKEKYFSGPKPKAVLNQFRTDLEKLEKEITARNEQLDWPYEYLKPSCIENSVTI
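Purified human 12hLO at 150 nM in 25 mM Hepes, 0.01% Triton X-100, pH 7.0, preincubated 15 min at room temperature with compound. Reaction started with 40 uM arachidonic acid, 30 min at room temperature. Hydroperoxide measured by Fe-xylenol orange, 573/405 nm absorbance ratio.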
BAZ2B block: qHTS Assay for Inhibitors of BAZ2B | Bromodomain adjacent to zinc finger domain protein 2B (Homo sapiens), Q9UIF8 | AlphaScreen BAZ2B-H3K14Ac peptide displacement | Potency, µM (series often up to 114 µM), without a hit: top-dose activity change, negative = inhibition, actives largely listed as inhibitors | 4.4% of 360,000 active; further: on the % scale 0 is the no-effect control and ±100 the full control effect; nearly all actives have a fitted effect of over 60% in size
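In this displacement format the biotinylated H3(5-23) peptide acetylated at Lys14 serves as ligand at 50 nM, with BAZ2B at 50 nM in PBS pH 7.4 containing 0.01% Tween-20. Donor and acceptor beads are 10 ug/mL final.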
An asterisk follows results filed as active; u = inconclusive; x = no result shown; ! = not confirmed by another sample; [ ] = remark or other dose. The call rests on the fitted dose curve; in most records, active means well fitted curve in the direction sought with a large enough effect; inconclusive means small, poorly fitted or top-dose-only effect, or another doubt; inactive means no such curve, though single readings can be large; an effect the other way counts as inactive or inconclusive. Potency means the concentration at half of the fitted maximal effect.

SMILES | JMJD2A Tudor inh | Sfp inh | HP1b binding inh | G9a block | 12-LOX inh | BAZ2B block
CON=C(C(=O)NC1C(=O)N2C(C(=O)O)=C(CSc3nc(=O)c(=O)[nH]n3C)CSC12)c1csc(N)n1 (configuration not stated) | 50µM* | x | -11% | x | 10% | x
Cc1cc(NC(=O)CN2CCCC(C)C2)no1 (configuration not stated) | 2.8µM* | -13% | 50µM* | x | u | 1%
O=C(CN1C(=O)S/C(=C\c2cccc(Cl)c2)C1=O)NC1C=CS(=O)(=O)C1 (configuration not stated) | 0% | 6% | 39% | 1% | -21% | -5%
COc1ccc(C(=S)N2CCOCC2)cc1OC(=O)c1ccc(C)cc1 | u | -1% | -20% | 45µM* | -26% | u
CCS(=O)(=O)N(C1CC1)C1CCOC2(CCN(C(=O)c3cccc(C)c3)CC2)C1 (configuration not stated) | x | x | x | x | 34% | x
CN(Cc1cc([N+](=O)[O-])c2cccnc2c1O)C1CCCCC1 | x | -9% | x | 11%[59 µM] | x | 7.9µM*
CCOc1ccc(S(=O)(=O)N2CCN(C3(CC)CCN(C(=O)NC)C3)CC2)cc1 (configuration not stated) | x | x | x | x | 10% | x
COc1ccc(CN2CC3(CCN(C(=O)Nc4ccc(OC)c(OC)c4)CC3)C2=O)cc1 | x | x | x | x | 2% | x
CC(C)n1c(SCC(=O)N2CCCCC2)nc2c1c(=O)n(C)c(=O)n2C | -1% | 27% | 49% | 1% | -10% | 7%
COc1ccc(-n2c(C)cc(/C=N/Nc3nnc(C)n3N)c2C)cc1 | u | 32µM* | -34% | 11µM* | 1% | u
O=C(CN1C(=O)c2ccccc2C1=O)OCC(=O)c1ccc(F)cc1 | -21% | x | 10% | 50µM* | -13% | 5%
CCNC(=O)O[C@@H]1CO[C@H]2[C@@H]1OC[C@@H]2NC(=S)Nc1ccc(N(C)C)cc1 | x | x | x | x | 112µM* | x
CN(C(=S)NC(=O)CCCOc1ccc(Cl)cc1Cl)c1ccccc1 | -6% | 50µM* | 3% | u | u | 1%
Cc1c(C(=O)N/N=C/c2ccc(-c3ccccc3[N+](=O)[O-])o2)sc(N)c1C#N | u | u | 35% | -14%[59 µM] | u | u
Cc1oc2cc(OCC(=O)NCc3ccco3)ccc2c(=O)c1Oc1ccccc1Br | x | x | x | x | -56% | x
c1ccc2[nH]c(-c3ccnc4ccccc34)nc2c1 | -13% | 79µM*! | 40% | 8.9µM*! | u | u
COc1ccc(-c2ncc3c(n2)OCCN(c2ccccc2)C3=O)cc1F | x | x | x | x | 47%[176 µM] | x
CC1(C)CC(=O)C2=C(C1)NC(=O)CC2c1cccc(F)c1 (configuration not stated) | 11% | -5% | 21% | 4%[0.0925 µM] | 1% | 8%
C#CC[N+]1(CC#Cc2ccccc2)CCCCC1 | -1% | 20% | 48% | 19%[59 µM] | -12% | -5%
CCCCn1c(N)c(N(CC)C(=O)c2cc(CCC)c(C)s2)c(=O)[nH]c1=O | x | x | x | x | 27% | x
O=C(CSc1n[nH]c(-c2ccncc2)n1)Nc1ccccc1Cl | -7% | x | 8% | 50µM* | -8% | 7%
O=C(CNCC1CCCO1)Nc1ccccc1-n1cccc1 (configuration not stated) | 5µM* | -25% | 4% | 8.9µM* | u | 50µM*
O=C(Nc1nccs1)c1ccc2c(c1)OCCN(C1CCC1)C2 | x | x | x | x | 54%[176 µM] | x
COc1cccc(NC(=O)CSc2nc3c(oc4ccccc43)c(=O)[nH]2)c1 | -9% | 8% | 31% | 18%[59 µM] | -2% | 7%
O=C(COC(=O)c1cc(S(=O)(=O)N2CCOCC2)c(Cl)cc1Cl)NC1CC1 | -11% | x | 4% | 0.63µM* | -1% | -4%
